Assay [1] can be described thus: antimalarial activity against Dd2 strain (AID 2302;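 active = growth inhibition above 50% at the single 2 µM test dose, taken to imply half-maximal potency below 2 µM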;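 note: 0% = DMSO untreated growth and 100% = chloroquine plus artemisinin killed control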). Particulars: P. falciparum Dd2 in RBCs, LDH growth readout, 72 h; at 2 µM; hits give high values.
Assay [2] in a line: HepG2 cytotoxicity, primary screen, cytotoxicity control for P. falciparum antimalarial project, cell-based, ATP luminescence (AID 2303;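 active = inhibition above 50%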;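 note: 0% = DMSO wells and 100% = digitonin-killed cells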). Particulars: HepG2 viability, 24-48 h, at 10 µM, hits give high values.
Assay [3] has as its target L-lactate dehydrogenase (Plasmodium falciparum (isolate CDC / Honduras)) (UniProt Q27743). Kind of assay: PfLDH activity inhibition – cell lysate, 3D7 strain, counter-screen for P. falciparum growth inhibition project (AID 2304).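 Note: 0% = vehicle and 100% = reference inhibitor.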 Particulars: P. falciparum 3D7 crude extract, LDH APAD/NBT absorbance; at 2 µM; hits give high values. (Counterscreens check selectivity or assay interference.)

The nature of assay [4]: inhibition of 3D7 malaria parasite growth – strain 3D7 (AID 2306).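 Note: 0% = DMSO wells and 100% = chloroquine plus artemisinin control wells.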 Particulars: P. falciparum 3D7 erythrocytic growth, LDH absorbance, 72 h; at 2 µM; hits give high values.
Assay [5] addresses Calcium-dependent protein kinase 1 (Plasmodium falciparum (isolate 3D7)) (UniProt P62344). Kind of assay: PfCDPK1 kinase inhibitors, biochemical, TCAMS library (AID 1159585; cut-off not given, nearly all actives have IC50 up to about 0.98 µM;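 note: inhibitors leave more ATP so luminescence rises with inhibition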). Particulars: recombinant PfCDPK1, Kinase-Glo ATP depletion luminescence. Background: Kinase-Glo reads ATP consumption through a luciferase reaction.
Assay [6] concerns the target Plasmodium falciparum protein kinase 6 (PK6, PF3D7_1337100) (UniProt Q8IDW1). Kind of assay: PfPK6 kinase inhibitors, biochemical, TCAMS library (AID 1159586). Particulars: recombinant PfPK6, Kinase-Glo ATP depletion luminescence.
Assay [7] has as its target Protein kinase 7 (PK7), Plasmodium falciparum 3D7 (PF3D7_0213400) (UniProt Q7YTF7). Kind of assay: inhibition of Plasmodium PK7 catalytic activity – biochemical, TCAMS antimalarial set, Kinase-Glo luminescence (AID 1159587). Particulars: recombinant PfPK7, Kinase-Glo ATP depletion luminescence.
For assay [8], the target named is Calcium-dependent protein kinase 4 (Plasmodium falciparum (isolate 3D7)) (UniProt Q8IBS5). Kind of assay: PfCDPK4 kinase inhibitors, biochemical, TCAMS library (AID 1159588; cut-off not given, nearly all actives have IC50 up to about 0.91 µM). Particulars: recombinant PfCDPK4, Kinase-Glo ATP depletion luminescence.
Calcium-dependent protein kinase 4 (Plasmodium falciparum (isolate 3D7)), sequence (Q8IBS5 whole entry, looked up): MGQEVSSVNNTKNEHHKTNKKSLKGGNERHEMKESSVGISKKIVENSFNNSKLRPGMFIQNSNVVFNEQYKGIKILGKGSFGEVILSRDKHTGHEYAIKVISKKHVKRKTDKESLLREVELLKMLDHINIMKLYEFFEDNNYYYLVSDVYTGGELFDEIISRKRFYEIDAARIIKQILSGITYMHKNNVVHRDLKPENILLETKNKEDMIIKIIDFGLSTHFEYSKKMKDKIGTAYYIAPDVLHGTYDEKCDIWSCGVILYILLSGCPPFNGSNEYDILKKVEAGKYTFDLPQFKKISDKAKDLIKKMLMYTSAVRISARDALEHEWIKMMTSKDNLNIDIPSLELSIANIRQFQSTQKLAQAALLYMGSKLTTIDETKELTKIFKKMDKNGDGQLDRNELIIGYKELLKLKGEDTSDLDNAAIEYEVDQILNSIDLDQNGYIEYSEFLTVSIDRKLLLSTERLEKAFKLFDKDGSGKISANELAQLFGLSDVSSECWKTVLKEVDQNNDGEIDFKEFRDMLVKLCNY

Results on 20 compounds are retold here after PubChem BioAssay.

Structures are written as SMILES. Values without a mark were called inactive. For some of these results: Potency and affinity values are given separately. Active and inactive are the calls of the source. Unless noted, the rule behind the calls is not given here.

Protein kinase 7 (PK7), Plasmodium falciparum 3D7 (PF3D7_0213400), sequence (Q7YTF7 1-343): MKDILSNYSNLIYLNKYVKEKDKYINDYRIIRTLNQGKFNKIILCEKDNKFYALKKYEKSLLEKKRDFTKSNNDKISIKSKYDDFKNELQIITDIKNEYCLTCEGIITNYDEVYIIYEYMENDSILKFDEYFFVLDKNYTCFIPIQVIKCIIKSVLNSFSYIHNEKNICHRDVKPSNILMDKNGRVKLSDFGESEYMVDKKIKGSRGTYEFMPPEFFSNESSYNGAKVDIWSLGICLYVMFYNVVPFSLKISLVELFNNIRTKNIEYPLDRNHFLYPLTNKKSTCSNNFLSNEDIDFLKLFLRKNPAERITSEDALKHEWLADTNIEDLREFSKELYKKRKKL
Calcium-dependent protein kinase 1 (Plasmodium falciparum (isolate 3D7)), sequence (P62344 whole entry, looked up): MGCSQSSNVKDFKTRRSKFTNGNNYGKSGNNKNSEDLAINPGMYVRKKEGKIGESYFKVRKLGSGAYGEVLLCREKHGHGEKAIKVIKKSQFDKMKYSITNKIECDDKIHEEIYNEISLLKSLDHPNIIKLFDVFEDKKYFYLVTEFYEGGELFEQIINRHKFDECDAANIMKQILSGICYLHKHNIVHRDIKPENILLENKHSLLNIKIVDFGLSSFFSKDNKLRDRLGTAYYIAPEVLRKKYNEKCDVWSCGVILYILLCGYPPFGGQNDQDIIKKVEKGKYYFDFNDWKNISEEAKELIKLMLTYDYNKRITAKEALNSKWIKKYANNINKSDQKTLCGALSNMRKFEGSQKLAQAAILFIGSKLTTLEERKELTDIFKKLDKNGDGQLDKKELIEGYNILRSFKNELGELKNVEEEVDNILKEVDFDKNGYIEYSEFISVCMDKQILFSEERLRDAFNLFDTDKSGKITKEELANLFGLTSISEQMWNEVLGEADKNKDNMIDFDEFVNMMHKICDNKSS
Plasmodium falciparum protein kinase 6 (PK6, PF3D7_1337100), sequence (Q8IDW1 1-305): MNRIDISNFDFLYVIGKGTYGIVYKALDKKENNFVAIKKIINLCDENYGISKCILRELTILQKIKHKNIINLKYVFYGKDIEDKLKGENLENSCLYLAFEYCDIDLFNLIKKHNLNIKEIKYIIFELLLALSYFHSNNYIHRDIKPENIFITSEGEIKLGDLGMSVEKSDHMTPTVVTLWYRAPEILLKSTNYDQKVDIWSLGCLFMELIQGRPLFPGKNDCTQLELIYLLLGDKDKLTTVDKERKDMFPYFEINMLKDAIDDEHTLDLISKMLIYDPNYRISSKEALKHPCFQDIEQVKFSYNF
L-lactate dehydrogenase (Plasmodium falciparum (isolate CDC / Honduras)), sequence (Q27743 whole entry, looked up): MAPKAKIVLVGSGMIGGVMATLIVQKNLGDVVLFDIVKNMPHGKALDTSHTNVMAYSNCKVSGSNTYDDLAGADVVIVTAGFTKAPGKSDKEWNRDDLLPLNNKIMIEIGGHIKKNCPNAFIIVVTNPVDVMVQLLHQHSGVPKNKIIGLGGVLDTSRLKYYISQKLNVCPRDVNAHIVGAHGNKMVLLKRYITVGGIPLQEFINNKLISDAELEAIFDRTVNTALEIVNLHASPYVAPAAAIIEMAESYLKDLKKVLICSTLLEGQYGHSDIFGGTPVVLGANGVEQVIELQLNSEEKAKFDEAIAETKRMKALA

By inhibition is commonly meant the change of the read-out against control, counted positive when it falls. `Cc1cc(N(C)C)nc(Nc2ccc(NC(=O)c3ccccc3Cl)cc2)n1`: the results for the growth inhibition in assay [1] and in assay [4] were 31% and 88% (active), respectively. The inhibition in assay [2] is 3%; in assay [3], -2%. Besides, the result in assay [5], in assay [6], in assay [7] and in assay [8] was inactive.
Turning to `O=C(Nc1ccc(N2CCC(Nc3ccccn3)CC2)cc1)c1cnc(Cl)c(Cl)c1`, the growth inhibition is 1% in assay [1] and 83% (active) in assay [4]. Also, the inhibition in assay [2] was 46%; in assay [3], 0%. The result in assay [5], in assay [6], in assay [7] and in assay [8] was inactive.
In the case of `O=c1cc(NCCCNCc2[nH]c3cc(Cl)ccc3c2Cl)[nH]c2ccccc12`, the growth inhibition in assay [1] is 1%; in assay [4], 91% (active). Further, the inhibition in assay [2] was 5%; in assay [3], -2%. Also, the outcome in assay [5], in assay [6], in assay [7] and in assay [8] was inactive.
Turning to `Cc1cc(OCCCNc2nc(NCCc3ccc(O)cc3)nc(N3CCNCC3)n2)c(Cl)c(C)c1Cl`, the growth inhibition in assay [1] is 8%; in assay [4], 99% (active). The inhibition in assay [2] was 54% (active); in assay [3], 5%. Further, the outcome in assay [5], in assay [6], in assay [7] and in assay [8] was inactive.
On to `Cc1cccc(CN2CCC(C(=O)Nc3ccc(-c4nc5ccccc5[nH]4)cc3)CC2)n1`, for which the values for the growth inhibition in assay [1] and in assay [4] were 3% and 96% (active), respectively. Besides, the figures for the inhibition in assay [2] and in assay [3] were -9% and 6%, respectively. Besides, the outcome in assay [5], in assay [6], in assay [7] and in assay [8] was inactive.
Regarding `CCN(CC)CCON=Cc1cc(C)c2[nH]c3ccc(OCc4ccccc4)cc3c2c1C`, the growth inhibition in assay [1] was 29%; in assay [4], 98% (active). Moreover, the inhibition is 29% in assay [2] and 1% in assay [3]. Besides, the result in assay [5], in assay [6], in assay [7] and in assay [8] was inactive.
In the case of `O=C(CC1CCCC1)N(Cc1ccc(-c2ccc(CNC3Cc4ccccc4C3)cc2)cc1)CC1CCCCN1` (stereo not given), the growth inhibition is 86% (active) in assay [1] and 88% (active) in assay [4]. For the same compound, the inhibition in assay [2] was 41%; in assay [3], -3%. In addition, the result in assay [5], in assay [6], in assay [7] and in assay [8] was inactive.
With `COc1cc(C(C)C)nc2ccc(NC(=O)c3ccc(C(=O)Nc4ccc5nc(C(C)C)cc(OC)c5c4)cc3)cc12`, the growth inhibition in assay [1] is 72% (active); in assay [4] it was 95% (active). Further, the values for the inhibition in assay [2] and in assay [3] were 39% and 0%, respectively. Also, the result in assay [5], in assay [6], in assay [7] and in assay [8] was inactive.
On to `COc1cccc(Nc2nc(C)cc(Nc3cccc(C#N)c3)n2)c1`, for which the growth inhibition in assay [1] is 92% (active); in assay [4] it was 101% (active). The inhibition in assay [2] is -2%; in assay [3] it was -3%. In addition, the outcome in assay [5], in assay [6], in assay [7] and in assay [8] was inactive.
`Cc1cccc(C)c1NC1=NC(=S)N(c2cccc(Cl)c2)C12CCC(C(C)(C)C)CC2` (stereo not given): the growth inhibition was 53% (active) in assay [1] and 87% (active) in assay [4]. Moreover, the inhibition in assay [2] is 4%; in assay [3], -14%. Further, the result in assay [5], in assay [6], in assay [7] and in assay [8] was inactive.
In the case of `CCCCCOc1ccc(N2C(N)=NC(N)=NC2(C)C)cc1`, the growth inhibition in assay [1] was -4%; in assay [4] it was 97% (active). In addition, the inhibition was 24% in assay [2] and -4% in assay [3]. For the same compound, the outcome in assay [5], in assay [6], in assay [7] and in assay [8] was inactive.
With `CN(C)C(=O)CN1CCN(c2ncnc(N3CCc4c([nH]c5ccccc45)[C@@H]3c3ccc4c(c3)CCO4)n2)CC1`, the values for the growth inhibition in assay [1] and in assay [4] were 98% (active) and 99% (active), respectively. Further, the results for the inhibition in assay [2] and in assay [3] were 12% and -1%, respectively. In addition, the outcome in assay [5], in assay [6], in assay [7] and in assay [8] was inactive.
For `CCc1c(C)c(C#N)c2nc3ccccc3n2c1NCc1ccco1`, the figures for the growth inhibition in assay [1] and in assay [4] were 90% (active) and 99% (active), respectively. The inhibition is -3% in assay [2] and 6% in assay [3]. For the same compound, the outcome in assay [5], in assay [6], in assay [7] and in assay [8] was inactive.
Turning to `CCC(CC)CN1C(=O)C(C)(c2ccccc2)N=C1N` (stereo not given), the growth inhibition in assay [1] is 11%; in assay [4] it was 84% (active). Also, the inhibition in assay [2] is 1%; in assay [3], -2%. The result in assay [5], in assay [6], in assay [7] and in assay [8] was inactive.
For the compound `O=C(NCCc1ccccc1)N(Cc1cccc(-c2ccc(CNCCc3ccccc3)cc2)c1)C1CCN(Cc2ccccc2)CC1`, the growth inhibition in assay [1] was 91% (active); in assay [4] it was 90% (active). Moreover, the inhibition in assay [2] was 94% (active); in assay [3], -5%. The outcome in assay [5], in assay [6], in assay [7] and in assay [8] was inactive.
Regarding `COc1ccc2nccc([C@@H](O)CN3CCC(NC(=O)c4ccc(C5(C(F)(F)F)N=N5)cc4)CC3)c2c1`, the growth inhibition in assay [1] is 41%; in assay [4], 97% (active). The inhibition in assay [2] is 8%; in assay [3] it was -8%. The outcome in assay [5], in assay [6], in assay [7] and in assay [8] was inactive.
Consider `COc1ccc(-n2cc(C(=O)c3cc(Br)ccc3O)cc(C#N)c2=O)cc1Cl`, for which the values for the growth inhibition in assay [1] and in assay [4] were 23% and 99% (active), respectively. Further, the inhibition in assay [2] was 29%; in assay [3] it was -5%. In addition, the outcome in assay [5], in assay [6], in assay [7] and in assay [8] was inactive.
With `COC(=O)Cn1c(C2CCN(CC3CCC(NC(=O)/C=C/c4ccc(Cl)c(Cl)c4)CC3)CC2)nc2ccccc21` (stereo not given), the figures for the growth inhibition in assay [1] and in assay [4] were 17% and 95% (active), respectively. Moreover, the inhibition is 12% in assay [2] and 4% in assay [3]. The outcome in assay [5], in assay [6], in assay [7] and in assay [8] was inactive.
`CCCCn1c(=N)c(C(=O)NCc2cccnc2)cc2c(=O)n3cccc(C)c3nc21`: the growth inhibition was 47% in assay [1] and 101% (active) in assay [4]. The inhibition in assay [2] is 7%; in assay [3], -2%. For the same compound, the outcome in assay [5], in assay [6], in assay [7] and in assay [8] was inactive.
Consider `CN(CCN1CCC(c2c[nH]c3ccccc23)CC1)c1ccc(-c2nc3cc(Cl)c(Cl)cc3[nH]2)cc1`, for which the growth inhibition in assay [1] and in assay [4] was 101% (active) in each case. The inhibition in assay [2] is 22%; in assay [3], -1%. Moreover, the result in assay [5], in assay [6], in assay [7] and in assay [8] was inactive.
